Data reported in ChEMBL document CHEMBL3988442, “University of Dundee, Small-Polar-MMV Screening Library” (2021).
For some of these results: Results with a measured potency or affinity are listed apart.

Tests used:
Design in all cases: scale not given: direction of the effect not stated beside the values
[1] = target: Protein translocase subunit SecA (Escherichia coli (strain K12)) (UniProt P10408); test: Assay to Identify E. coli SecA ATPase Inhibitors; type: functional; conditions: 30 µM
[2] = target: T1, Ubiquitin-activating enzyme e1, putative (Leishmania donovani (strain BPK282A1)) (UniProt E9BSI1); test: Leishmania donovani Ubiquitin Activating Enzyme (LdE1); type: functional; conditions: 30 µM
T1 sequence (whole entry): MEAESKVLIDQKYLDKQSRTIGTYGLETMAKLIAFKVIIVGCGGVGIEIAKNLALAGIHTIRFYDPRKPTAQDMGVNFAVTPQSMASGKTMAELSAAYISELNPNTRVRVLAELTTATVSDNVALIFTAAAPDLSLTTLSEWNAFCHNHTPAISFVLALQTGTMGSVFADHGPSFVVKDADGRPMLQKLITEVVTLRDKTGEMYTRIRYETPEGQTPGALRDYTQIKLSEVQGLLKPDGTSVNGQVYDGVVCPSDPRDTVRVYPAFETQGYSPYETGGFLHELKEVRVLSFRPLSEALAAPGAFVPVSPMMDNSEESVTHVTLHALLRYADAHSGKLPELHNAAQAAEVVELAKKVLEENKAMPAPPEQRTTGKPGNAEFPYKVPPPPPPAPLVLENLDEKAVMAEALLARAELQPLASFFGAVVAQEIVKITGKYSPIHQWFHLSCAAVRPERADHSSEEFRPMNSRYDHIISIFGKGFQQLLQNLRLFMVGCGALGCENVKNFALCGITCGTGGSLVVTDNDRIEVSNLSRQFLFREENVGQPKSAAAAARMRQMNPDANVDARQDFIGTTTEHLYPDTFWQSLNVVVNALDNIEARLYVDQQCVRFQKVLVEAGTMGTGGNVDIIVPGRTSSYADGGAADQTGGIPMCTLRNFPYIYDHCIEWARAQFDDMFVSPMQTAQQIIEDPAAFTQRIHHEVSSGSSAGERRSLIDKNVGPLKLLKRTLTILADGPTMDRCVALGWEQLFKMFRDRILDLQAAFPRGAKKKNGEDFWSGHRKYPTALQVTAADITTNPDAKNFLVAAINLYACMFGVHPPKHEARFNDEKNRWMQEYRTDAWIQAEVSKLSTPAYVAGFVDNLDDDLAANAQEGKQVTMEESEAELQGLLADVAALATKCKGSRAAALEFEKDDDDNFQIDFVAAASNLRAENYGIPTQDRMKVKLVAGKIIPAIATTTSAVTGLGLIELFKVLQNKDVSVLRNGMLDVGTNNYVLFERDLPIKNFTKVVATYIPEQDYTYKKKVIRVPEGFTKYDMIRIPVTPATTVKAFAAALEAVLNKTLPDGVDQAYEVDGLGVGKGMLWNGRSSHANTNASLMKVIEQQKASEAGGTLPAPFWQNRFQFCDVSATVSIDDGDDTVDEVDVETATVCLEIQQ

[3] = target: AMP-activated protein kinase, AMPK (Homo sapiens) (UniProt P54646+O43741+P54619+Q9UGJ0+Q9Y478+Q13131+Q9UGI9); test: AMP-dependent Kinase enzyme assay. An in vitro enzyme assay that detects ADP turnover that is directly proportional to AMPK activity. This uses naive AMPK that is activated during the assay with MK-8722; type: functional; conditions: 30 µM
[4] = target: Sialic acid-binding Ig-like lectin 9 (Homo sapiens) (UniProt Q9Y336); test: Hs-Siglec9 ALPHAscreen SOP 20170721; conditions: 10 µM
Sialic acid-binding Ig-like lectin 9 (Homo sapiens), sequence (Q9Y336 whole entry): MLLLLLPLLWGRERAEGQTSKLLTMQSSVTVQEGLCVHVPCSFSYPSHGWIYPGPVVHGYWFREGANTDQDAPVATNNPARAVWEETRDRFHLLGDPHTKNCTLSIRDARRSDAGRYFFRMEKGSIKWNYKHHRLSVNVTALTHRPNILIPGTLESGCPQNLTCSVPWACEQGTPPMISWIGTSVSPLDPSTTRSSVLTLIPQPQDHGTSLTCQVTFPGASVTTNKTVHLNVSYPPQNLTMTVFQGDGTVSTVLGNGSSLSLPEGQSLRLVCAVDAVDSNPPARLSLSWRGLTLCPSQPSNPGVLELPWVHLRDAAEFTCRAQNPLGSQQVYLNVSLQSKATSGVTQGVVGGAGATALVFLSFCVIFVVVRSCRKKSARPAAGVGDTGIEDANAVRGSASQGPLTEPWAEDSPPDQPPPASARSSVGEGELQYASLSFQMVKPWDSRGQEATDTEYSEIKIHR

[5] = test system: Trypanosoma cruzi; test: Trypanosoma cruzi phosphomannomutase and mannose-1-phosphate guanylyltransferase assay; type: functional; conditions: 10 µM
[6] = target: T2, Arginase-2, mitochondrial (Homo sapiens) (UniProt P78540); test: in vitro enzyme assay to detect the production of urea directly proportional to the activity of Arginase II; type: functional; conditions: 33.3 µM; also: in the data most compounds retested in dose-response had high values
T2 sequence (whole entry): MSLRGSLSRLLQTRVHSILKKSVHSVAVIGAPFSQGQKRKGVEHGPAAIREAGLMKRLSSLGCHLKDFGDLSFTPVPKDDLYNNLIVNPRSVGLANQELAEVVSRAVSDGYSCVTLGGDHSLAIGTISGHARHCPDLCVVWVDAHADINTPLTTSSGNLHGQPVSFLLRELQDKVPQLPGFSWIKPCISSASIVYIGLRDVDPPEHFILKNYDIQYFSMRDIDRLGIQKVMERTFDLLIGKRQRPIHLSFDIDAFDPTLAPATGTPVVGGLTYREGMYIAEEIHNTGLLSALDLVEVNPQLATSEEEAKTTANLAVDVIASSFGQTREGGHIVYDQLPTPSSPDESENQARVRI

[7] = target: T3, Proteasome subunit beta (Trypanosoma cruzi) (UniProt O96673); test: Trypanosoma cruzi proteasome chymotrypsin-like activity (TcProtChymo) assay.; also: in the data most compounds retested in dose-response had high values; type: functional; conditions: 9.37 µM
T3 sequence (whole entry): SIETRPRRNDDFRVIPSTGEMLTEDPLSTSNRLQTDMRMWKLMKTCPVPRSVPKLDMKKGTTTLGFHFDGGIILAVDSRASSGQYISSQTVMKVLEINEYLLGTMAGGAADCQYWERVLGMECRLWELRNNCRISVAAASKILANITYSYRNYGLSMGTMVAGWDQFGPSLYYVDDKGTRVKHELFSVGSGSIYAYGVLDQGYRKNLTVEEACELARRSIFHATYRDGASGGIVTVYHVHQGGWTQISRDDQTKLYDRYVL

[8] = organism: Homo sapiens; test: To identify inhibition of the IFN signalling (Jak-Stat) pathway via expression of an eGFP reporter gene under the control of an IFN-stimulated response element (ISRE) containing MxA promoter.; type: functional; conditions: 30 µM
[9] = target: T4, Tyrosyl-tRNA synthetase, putative (Trypanosoma cruzi (strain CL Brener)) (UniProt Q4DSP6); test: Trypanosoma cruzi tyrosyl tRNA synthetase (TcYRS) _High Tyrosine SOP; type: functional; conditions: 30 µM; also: in the data most compounds retested in dose-response had high values
T4 sequence (whole entry): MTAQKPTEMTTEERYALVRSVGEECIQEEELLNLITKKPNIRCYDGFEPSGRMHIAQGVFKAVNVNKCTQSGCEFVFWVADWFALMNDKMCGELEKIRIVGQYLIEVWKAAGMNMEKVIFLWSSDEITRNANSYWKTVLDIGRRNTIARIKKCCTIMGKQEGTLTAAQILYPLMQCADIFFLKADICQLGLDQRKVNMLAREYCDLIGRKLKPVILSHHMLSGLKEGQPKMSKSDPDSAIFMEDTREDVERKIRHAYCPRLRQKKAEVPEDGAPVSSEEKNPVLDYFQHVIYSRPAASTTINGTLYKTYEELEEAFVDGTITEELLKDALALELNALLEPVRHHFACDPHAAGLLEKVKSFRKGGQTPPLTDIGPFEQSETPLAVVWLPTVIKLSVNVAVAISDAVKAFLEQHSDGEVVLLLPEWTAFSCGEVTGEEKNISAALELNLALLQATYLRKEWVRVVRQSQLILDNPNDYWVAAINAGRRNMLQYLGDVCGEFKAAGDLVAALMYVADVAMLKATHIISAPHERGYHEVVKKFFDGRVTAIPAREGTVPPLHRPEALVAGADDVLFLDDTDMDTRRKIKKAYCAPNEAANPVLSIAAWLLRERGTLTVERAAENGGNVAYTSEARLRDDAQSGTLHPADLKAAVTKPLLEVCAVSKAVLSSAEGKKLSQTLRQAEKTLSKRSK

[10] = target: T4, Tyrosyl-tRNA synthetase, putative (Trypanosoma cruzi (strain CL Brener)); test: Trypanosoma cruzi tyrosyl tRNA synthetase (TcYRS) SOP; type: functional; conditions: 30 µM
[11] = target: Chromo domain-containing protein 1 (Saccharomyces cerevisiae (strain ATCC 204508 / S288c) (Baker's yeast)) (UniProt P32657); test: ScCHD-1 Enzyme Inhibition Assay; type: functional; conditions: 30 µM; also: in the data most compounds retested in dose-response had high values
Chromo domain-containing protein 1 (Saccharomyces cerevisiae (strain ATCC 204508 / S288c) (Baker's yeast)), sequence (P32657 whole entry, the tested form may be a part): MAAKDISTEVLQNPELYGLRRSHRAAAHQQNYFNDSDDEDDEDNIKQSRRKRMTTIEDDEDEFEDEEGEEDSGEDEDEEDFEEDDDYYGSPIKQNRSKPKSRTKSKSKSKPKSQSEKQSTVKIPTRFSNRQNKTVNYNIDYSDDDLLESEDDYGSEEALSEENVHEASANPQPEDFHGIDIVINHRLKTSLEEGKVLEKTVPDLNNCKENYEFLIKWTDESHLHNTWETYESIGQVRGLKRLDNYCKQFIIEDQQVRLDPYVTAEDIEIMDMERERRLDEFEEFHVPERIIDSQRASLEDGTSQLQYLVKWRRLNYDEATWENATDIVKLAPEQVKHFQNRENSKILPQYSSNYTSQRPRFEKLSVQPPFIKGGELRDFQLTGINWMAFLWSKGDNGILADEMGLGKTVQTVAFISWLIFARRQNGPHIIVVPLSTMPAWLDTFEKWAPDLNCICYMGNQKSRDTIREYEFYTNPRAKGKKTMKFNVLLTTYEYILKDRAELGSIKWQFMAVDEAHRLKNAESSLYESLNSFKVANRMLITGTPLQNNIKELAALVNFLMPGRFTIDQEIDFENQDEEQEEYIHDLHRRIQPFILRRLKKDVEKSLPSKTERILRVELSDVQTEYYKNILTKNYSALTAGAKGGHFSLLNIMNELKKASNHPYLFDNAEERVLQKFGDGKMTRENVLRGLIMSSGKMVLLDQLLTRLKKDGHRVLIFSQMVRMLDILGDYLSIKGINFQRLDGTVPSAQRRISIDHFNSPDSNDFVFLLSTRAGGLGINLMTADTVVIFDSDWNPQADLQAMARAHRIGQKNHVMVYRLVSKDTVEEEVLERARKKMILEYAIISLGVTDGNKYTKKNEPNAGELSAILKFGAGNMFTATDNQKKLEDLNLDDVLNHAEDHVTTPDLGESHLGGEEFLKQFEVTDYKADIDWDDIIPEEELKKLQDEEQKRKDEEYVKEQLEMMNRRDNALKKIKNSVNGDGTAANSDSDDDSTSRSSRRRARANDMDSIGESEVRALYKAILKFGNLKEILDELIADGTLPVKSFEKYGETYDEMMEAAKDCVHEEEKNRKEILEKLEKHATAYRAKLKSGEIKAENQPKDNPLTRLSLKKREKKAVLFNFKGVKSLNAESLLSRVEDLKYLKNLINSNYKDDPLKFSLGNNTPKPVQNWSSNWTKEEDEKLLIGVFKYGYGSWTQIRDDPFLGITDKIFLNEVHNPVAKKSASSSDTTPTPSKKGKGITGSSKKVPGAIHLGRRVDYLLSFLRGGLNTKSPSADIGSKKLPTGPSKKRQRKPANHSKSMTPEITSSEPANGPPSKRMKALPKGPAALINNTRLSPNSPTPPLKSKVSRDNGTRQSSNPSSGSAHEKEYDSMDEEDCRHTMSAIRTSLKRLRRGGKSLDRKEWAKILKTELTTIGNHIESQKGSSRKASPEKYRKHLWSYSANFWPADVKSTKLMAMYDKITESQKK

Protein translocase subunit SecA (Escherichia coli (strain K12)), sequence (P10408 whole entry): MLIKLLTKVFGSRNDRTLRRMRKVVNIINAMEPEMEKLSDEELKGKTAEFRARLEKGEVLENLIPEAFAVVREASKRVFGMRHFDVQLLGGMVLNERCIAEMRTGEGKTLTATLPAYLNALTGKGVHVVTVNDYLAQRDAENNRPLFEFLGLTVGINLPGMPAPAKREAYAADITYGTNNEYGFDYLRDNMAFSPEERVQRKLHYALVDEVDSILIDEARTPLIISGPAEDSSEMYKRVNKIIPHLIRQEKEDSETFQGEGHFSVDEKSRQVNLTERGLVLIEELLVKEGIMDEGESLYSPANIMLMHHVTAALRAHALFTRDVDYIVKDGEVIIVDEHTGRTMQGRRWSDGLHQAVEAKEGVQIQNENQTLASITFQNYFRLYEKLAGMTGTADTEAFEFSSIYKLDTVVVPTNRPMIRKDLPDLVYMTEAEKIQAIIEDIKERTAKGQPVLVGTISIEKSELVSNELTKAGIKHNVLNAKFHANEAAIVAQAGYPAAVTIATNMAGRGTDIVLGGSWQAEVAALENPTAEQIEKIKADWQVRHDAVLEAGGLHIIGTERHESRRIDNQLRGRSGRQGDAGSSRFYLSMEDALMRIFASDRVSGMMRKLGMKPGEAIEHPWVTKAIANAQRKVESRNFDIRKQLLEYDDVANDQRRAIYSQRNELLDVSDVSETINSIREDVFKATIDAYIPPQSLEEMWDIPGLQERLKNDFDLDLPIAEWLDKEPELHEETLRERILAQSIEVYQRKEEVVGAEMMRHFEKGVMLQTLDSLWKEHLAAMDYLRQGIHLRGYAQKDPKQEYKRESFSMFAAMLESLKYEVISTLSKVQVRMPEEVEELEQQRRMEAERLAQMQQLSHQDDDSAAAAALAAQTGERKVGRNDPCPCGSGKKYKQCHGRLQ

SMILES	Percent Effect [1]	Percent Effect [2]	Percent Effect [3]	Percent Effect [4]	Percent Effect [5]	Percent Effect [6]	Percent Effect [7]	Percent Effect [8]	Percent Effect [9]	Percent Effect [10]	Percent Effect [11]
O=C(CCC1CCCO1)NS(=O)(=O)c1ccc(Cl)cc1 (stereo not given)	-3.22%	18.9%	-10.2%	0.394%	-4.81%	-2%	17.5%	16.7%	8.37%	18.5%	-1.63%
COCCc1noc(CNC2CCc3nc(C(C)C)nn3C2)n1 (stereo not given)	-1.47%	2.6%	8.06%	-4.34%	-1.27%	-2.74%	6.39%	17.2%	0.952%	0%	-13.7%
O=C(CCNC(=O)c1ccccc1N1CCOCC1)NC1CCCC1	-4.31%	16.4%	-6.31%	6.63%	4.76%	-0.798%	13.1%	-7.41%	8.33%	21%	-9.11%
CCc1ccc(C(=O)O)cc1S(=O)(=O)Nc1ccc(F)c(C#N)c1	-2.04%	-2.7%	-11.6%	10.6%	3.87%	-0.802%	1.08%	7.96%	-2.46%	1.24%	-2.76%
Cc1ccc(C(=O)N2CCC3(CC2)NC(=O)CC3c2ccccc2)cn1 (stereo not given)	-2.54%	2.67%	3.38%	7.94%	0.965%	-48.6%	7.35%	-9.77%	2.08%	5%	-2.72%
CN1CCOC(CNCc2cccc(OCc3ccccn3)c2)C1 (stereo not given)	-5.11%	5.06%	-8.27%	12.2%	3.87%	-1.9%	-4.18%	-5.19%	7.39%	11.4%	-2.11%
CCn1nc(C)c(CNC(=O)c2cn(CC3CCCO3)nn2)c1C (stereo not given)	-6.8%	0%	-1.16%	7.76%	2.24%	2.08%	2.27%	6.98%	6.01%	11.1%	-0.117%
O=C(N1CCOCC1)N1CCc2ncnc(NC3CC3)c2CC1	-0.799%	0%	6.99%	-5.96%	-7.81%	6.67%	19.2%	19.9%	0.99%	6.1%	0.83%
CCN(Cc1ccc2c(c1)OCO2)C(=O)c1ccc(C)[nH]c1=O	-4.38%	13.2%	-8.05%	-3.99%	11.5%	-1.92%	11.9%	15.1%	10.3%	19.5%	-15.7%
CCc1ncc(C(=O)NCCNC(=O)Cc2ccc(F)cc2)s1	-1.95%	8%	-16.6%	11.1%	5.55%	16.7%	11.3%	-8.05%	7.1%	16.1%	-3.11%
O=C(CCc1cccs1)N1CCC(N2CCNC2=O)CC1	-2.57%	23.4%	-4.07%	-12.7%	3.23%	-1.05%	18.5%	-5.88%	7.62%	25.9%	-19.5%
COCCN1C(=O)[C@]2(CC[C@@H]3CN(C(=O)NCC(C)C)C[C@@H]32)N=C1C	1.47%	5.33%	-2.77%	-5%	5.41%	-49.3%	5.3%	-20.3%	1.04%	0%	-4.55%
Cc1ccc(NC2CCN(C(=O)c3ccsc3)CC2)nn1	-9.11%	10.4%	-1.87%	1.46%	-6.37%	-1.07%	5.57%	30%	6.8%	9.76%	-2%
CC(C)Oc1ccc(CNC(=O)CC(F)(F)F)cc1F	-5.61%	10.5%	-1.12%	6.95%	-2.52%	1.08%	1.78%	-11.2%	4.43%	11.1%	-4.45%
Cn1cc(C2CC(=O)NC23CCN(c2ncc(F)cn2)CC3)cn1 (stereo not given)	0.954%	16%	3.9%	5.28%	-4.25%	-16.3%	3.08%	16.6%	1.04%	17.5%	-4.13%
Cc1noc([C@H]2COC[C@H]3CN(C(=O)Cc4ccc(F)cc4)C[C@H]32)n1	-6.71%	10.8%	-2.57%	13.3%	3.91%	3.75%	7.18%	-8.46%	5.94%	11%	-1.22%
CC(O)CN1CCN(C(=O)c2cnn(-c3ccc(Cl)cc3)c2)CC1 (stereo not given)	-8.22%	5.33%	-3.17%	23.3%	6.13%	5.21%	11%	7.52%	1.64%	8.64%	-3.32%
Cc1n[nH]c(C)c1C1CCCN1C(=O)NCC(=O)NC(C)(C)C (stereo not given)	-4.22%	0%	26.9%	3.62%	-6.86%	2.27%	3.9%	0.328%	1.07%	2.5%	-0.359%
O=C(c1ccsc1)N1C[C@@H](CN2CCCC2)[C@@H](CO)C1	-10%	2.67%	-3.05%	-2.17%	-5.36%	-5.21%	4.71%	2.13%	-1.64%	-1.24%	-4.1%
Cc1ccc(CN2CCOC3(COCCN(CCN(C)C)C3)C2)o1 (stereo not given)	-3.53%	5.33%	9.65%	0.443%	1.18%	-0.699%	14%	3.66%	8.51%	19.2%	-3.31%
